PPARg SRC1 recr – agonists of human PPARgamma SRC-1 coactivator recruitment; P37231; activation, % at 8 µM; PPARgamma-SRC-1 coactivator recruitment biochemical assay; 200,000 compounds, 0.41% hits; in the data active means activation above about 19%;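 further: 0% = DMSO and 100% = reference agonist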
Target sequence (P37231 whole entry, looked up): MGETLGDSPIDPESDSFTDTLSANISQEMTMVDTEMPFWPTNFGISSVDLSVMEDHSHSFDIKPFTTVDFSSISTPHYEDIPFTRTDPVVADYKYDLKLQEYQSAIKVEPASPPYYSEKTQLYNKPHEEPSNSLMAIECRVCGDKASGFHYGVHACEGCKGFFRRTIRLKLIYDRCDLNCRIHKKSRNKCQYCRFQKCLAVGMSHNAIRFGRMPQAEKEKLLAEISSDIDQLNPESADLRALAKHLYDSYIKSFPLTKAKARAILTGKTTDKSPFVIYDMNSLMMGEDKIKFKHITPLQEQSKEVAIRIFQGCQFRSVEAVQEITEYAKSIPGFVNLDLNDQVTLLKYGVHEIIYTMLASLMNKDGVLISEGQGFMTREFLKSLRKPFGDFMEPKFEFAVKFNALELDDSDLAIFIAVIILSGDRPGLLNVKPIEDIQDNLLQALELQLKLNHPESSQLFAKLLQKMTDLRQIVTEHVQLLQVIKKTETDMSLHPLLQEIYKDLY
SRC3 TRFRET art – counter-screen for PPARgamma SRC-3 recruitment agonists: TR-FRET artefact. PPARgamma/SRC-3 format; stronger effect = higher value. TR-FRET ratio at 8 µM. 99,000 compounds, 0.39% hits. AID 1048
PPARg SRC-2 ag – promotes SRC-2 coactivator recruitment by human PPARgamma; P37231; PPARgamma LBD-SRC-2 recruitment, biochemical; activation, % at 8 µM; 200,000 compounds, 0.34% hits; AID 1032; in the data active means activation above about 22%;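 further: 0% = vehicle and 100% = reference agonist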
PPARg SRC3 recr – PPARgamma-driven SRC-3 recruitment agonism; P37231; AID 731; 200,000 compounds, 0.26% hits; activation, % at 8 µM; biochemical PPARgamma/SRC-3 coactivator recruitment assay; in the data active means activation above about 23%;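 further: 0% = DMSO and 100% = reference agonist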
SRC1 TRFRET art – flags TR-FRET format artefacts in PPARgamma SRC-1 recruitment agonist screen. 99,000 compounds, 0.34% hits. TR-FRET ratio at 8 µM. TR-FRET detection artefact counter-screen, emission ratio; stronger effect = higher value; in the data active means TR-FRET ratio above about 2300
TR-FRET SRC-2 ct – TR-FRET artefact, counter-screen to PPARgamma/SRC-2 agonist assay. stronger effect = higher value. TR-FRET ratio at 8 µM. 200,000 compounds, 0.4% hits. AID 1049
* hit, by the source's call. In the library only some 0.9% were active in any assay of this set; here they are far more common. Unless noted, no stated cut-off is given here; in the data, active means TR-FRET ratio above about 2000; inactive means the rest.

Screening CCCN1C=CC(=C/C=C(\C#N)C(=O)OCC)C=C1 returned PPARg SRC1 recr 16.9, PPARg SRC-2 ag 19.5, PPARg SRC3 recr 13.8 and TR-FRET SRC-2 ct 1797.
Screening Cc1cccc(NC(=O)C2CCN(S(=O)(=O)c3c(C)[nH]c(=O)[nH]c3=O)CC2)c1 returned PPARg SRC1 recr 5.6, SRC3 TRFRET art 1709, PPARg SRC-2 ag 5.5, PPARg SRC3 recr 3.5, SRC1 TRFRET art 1982 and TR-FRET SRC-2 ct 1997*.
Screening Cc1ccc(-c2cc(C(=O)NCc3cnn(C)c3C)c3cc(Br)ccc3n2)cc1 returned PPARg SRC1 recr 13.9, PPARg SRC-2 ag 19.4, PPARg SRC3 recr 21.8 and TR-FRET SRC-2 ct 2130*.
Screening Cc1c(O)c(CN2CCCC2)cc2c1oc(=O)c1ccccc12 returned PPARg SRC1 recr 2.9, PPARg SRC-2 ag 1.6, PPARg SRC3 recr -3.2 and TR-FRET SRC-2 ct 1591.
`Cc1c(Cl)cccc1NC(=O)CCCn1nc([N+](=O)[O-])cc1C` gave PPARg SRC1 recr 6.6, SRC3 TRFRET art 1427, PPARg SRC-2 ag 14.2, PPARg SRC3 recr 2.3, SRC1 TRFRET art 2085 and TR-FRET SRC-2 ct 2111*.
For Cc1ccccc1C(=O)c1cccn1CC(=O)NCCN1CCN(c2cccc(C)c2C)CC1 the results were PPARg SRC1 recr -1.1, PPARg SRC-2 ag 1.7, PPARg SRC3 recr -11.0 and TR-FRET SRC-2 ct 1679.
For CNc1ncnc2sc(-c3ccccc3)cc12 the results were PPARg SRC1 recr -1.9, SRC3 TRFRET art 1461, PPARg SRC-2 ag -4.7, PPARg SRC3 recr -0.3, SRC1 TRFRET art 2133 and TR-FRET SRC-2 ct 1590.
For CN1c2ccsc2/C(=N/Nc2ccccc2)CS1(=O)=O the results were PPARg SRC1 recr 0.2, SRC3 TRFRET art 1742, PPARg SRC-2 ag 13.2, PPARg SRC3 recr 7.0, SRC1 TRFRET art 2232 and TR-FRET SRC-2 ct 2054*.
`CCCCCCC1CCC(C(=O)Nn2c(C)nc3ccccc3c2=O)CC1` (configuration not stated) gave PPARg SRC1 recr 4.6, PPARg SRC-2 ag 22.2*, PPARg SRC3 recr -4.2 and TR-FRET SRC-2 ct 1723.
Screening NNC(=O)c1cnn(-c2ccccc2)c1-n1cccc1 returned PPARg SRC1 recr -7.6, SRC3 TRFRET art 1641, PPARg SRC-2 ag 30.2*, PPARg SRC3 recr 2.7, SRC1 TRFRET art 1758 and TR-FRET SRC-2 ct 2005*.
O=C(C(=S)N1CCOCC1)c1c[nH]c2ccccc12 was read as PPARg SRC1 recr 5.4, SRC3 TRFRET art 1515, PPARg SRC-2 ag 4.7, PPARg SRC3 recr -1.9, SRC1 TRFRET art 2043 and TR-FRET SRC-2 ct 1521.
For N#Cc1c(-c2ccccc2)cc(-c2ccccc2)nc1Br the results were PPARg SRC1 recr 6.7, SRC3 TRFRET art 2095*, PPARg SRC-2 ag -3.0, PPARg SRC3 recr 19.7, SRC1 TRFRET art 1479 and TR-FRET SRC-2 ct 1449.
`C#CCOCCOCCOCCNc1nc(N2CCN(C(=O)[C@H](CCCCN)n3cc([C@@H](N)CO)nn3)CC2)nc(N2CCN(C(=O)[C@H](Cc3cc4ccccc4[nH]3)n3cc([C@@H](N)CC(C)C)nn3)CC2)n1` gave PPARg SRC1 recr 4.5, SRC3 TRFRET art 1308, PPARg SRC-2 ag 1.8, PPARg SRC3 recr -4.2, SRC1 TRFRET art 1678 and TR-FRET SRC-2 ct 1511.
Screening O=C(NCc1n[nH]c(=S)n1-c1ccc(Br)cc1)c1ccc(S(=O)(=O)N2CCOCC2)cc1 returned PPARg SRC1 recr 5.4, SRC3 TRFRET art 1445, PPARg SRC-2 ag 22.3*, PPARg SRC3 recr 3.7, SRC1 TRFRET art 1728 and TR-FRET SRC-2 ct 1713.
Screening Cn1nc(-c2ccccc2)c(C(=O)Nc2ccc(Cl)cc2)c1Cl returned PPARg SRC1 recr 5.3, PPARg SRC-2 ag -1.9, PPARg SRC3 recr 6.8 and TR-FRET SRC-2 ct 1469.
Screening CCn1c(SCC(=O)OC)nnc1-c1ccncc1 returned PPARg SRC1 recr -2.6, PPARg SRC-2 ag 1.9, PPARg SRC3 recr 3.0 and TR-FRET SRC-2 ct 1400.
Screening Cc1oc(-c2cccc(Cl)c2)nc1CN1CCC(C(=O)N2CCN(c3ccccc3F)CC2)CC1 returned PPARg SRC1 recr 11.9, SRC3 TRFRET art 1480, PPARg SRC-2 ag 1.1, PPARg SRC3 recr 5.9, SRC1 TRFRET art 2346* and TR-FRET SRC-2 ct 1765.
O=c1[nH]c2cc(NCCO)c([N+](=O)[O-])cc2[nH]1 was read as PPARg SRC1 recr 8.6, SRC3 TRFRET art 1494, PPARg SRC-2 ag 8.1, PPARg SRC3 recr 3.5, SRC1 TRFRET art 1838 and TR-FRET SRC-2 ct 1624.
For Cc1cc(/C=C2/NC(=O)N(Cc3ccccc3F)C2=O)c(C)n1C the results were PPARg SRC1 recr 0.8, SRC3 TRFRET art 1554, PPARg SRC-2 ag 22.6*, PPARg SRC3 recr 7.6, SRC1 TRFRET art 1719 and TR-FRET SRC-2 ct 1764.
`COc1ccc(C(C(=O)NC2CCCC2)N(C(=O)c2snc(-c3ccc(F)cc3)c2N)c2ccc(OC)cc2)cc1` (configuration not stated) gave PPARg SRC1 recr 16.1, PPARg SRC-2 ag 14.5, PPARg SRC3 recr 16.8 and TR-FRET SRC-2 ct 2223*.
O=C(NC1CC1)c1cc2c(F)cccc2s1 was read as PPARg SRC1 recr 7.3, SRC3 TRFRET art 1586, PPARg SRC-2 ag 1.0, PPARg SRC3 recr 1.6, SRC1 TRFRET art 1589 and TR-FRET SRC-2 ct 1743.
Screening O=S(=O)(/C=C/c1ccccc1)N1CCN(c2nc(-c3cccnc3)nc3ccccc23)CC1 returned PPARg SRC1 recr 5.3, SRC3 TRFRET art 2270*, PPARg SRC-2 ag 7.1, PPARg SRC3 recr 7.4, SRC1 TRFRET art 2657* and TR-FRET SRC-2 ct 1899.
For Cc1ccc(CN2CCNC(=O)C2CC(=O)NCCCn2ncc3ccccc32)o1 (configuration not stated) the results were PPARg SRC1 recr 3.9, SRC3 TRFRET art 1532, PPARg SRC-2 ag 5.9, PPARg SRC3 recr -1.8, SRC1 TRFRET art 1433 and TR-FRET SRC-2 ct 1508.
For CC(=O)c1sc(NC(=O)c2ccc(C)c(C)c2)nc1C the results were PPARg SRC1 recr -4.2, SRC3 TRFRET art 1583, PPARg SRC-2 ag -3.6, PPARg SRC3 recr -0.8, SRC1 TRFRET art 1400 and TR-FRET SRC-2 ct 1603.
For Cc1[nH]nc2c1C(c1ccsc1C)C(C#N)=C(N)O2 (configuration not stated) the results were PPARg SRC1 recr 1.5, PPARg SRC-2 ag -1.0, PPARg SRC3 recr -5.4 and TR-FRET SRC-2 ct 1409.
For COc1ccc(-c2cc(-c3ccccc3)nc3ncnn23)cc1 the results were PPARg SRC1 recr -2.9, SRC3 TRFRET art 1563, PPARg SRC-2 ag -3.6, PPARg SRC3 recr -1.2, SRC1 TRFRET art 1632 and TR-FRET SRC-2 ct 1582.
For Cc1cc2nc(SCC(=O)Nc3ccccc3C(=O)O)[nH]c2cc1C the results were PPARg SRC1 recr 10.4, SRC3 TRFRET art 1441, PPARg SRC-2 ag 6.1, PPARg SRC3 recr 4.6, SRC1 TRFRET art 1771 and TR-FRET SRC-2 ct 1521.
For CCOC(=O)c1c(NC(=O)CSc2c[nH]c3ccccc23)sc2c1CCC2 the results were PPARg SRC1 recr 4.7, SRC3 TRFRET art 4916*, PPARg SRC-2 ag -0.6, PPARg SRC3 recr 0.6, SRC1 TRFRET art 1826 and TR-FRET SRC-2 ct 1481.
O=c1c(Cl)c(Nc2cccc(Cl)c2)cnn1-c1nc2ccccc2s1 was read as PPARg SRC1 recr 9.0, SRC3 TRFRET art 2400*, PPARg SRC-2 ag 5.3, PPARg SRC3 recr 4.4, SRC1 TRFRET art 2149 and TR-FRET SRC-2 ct 2092*.
`COc1cccc(C(=O)NCc2ccc3c(c2)cc(C)n3C)c1` gave PPARg SRC1 recr 8.7, SRC3 TRFRET art 2355*, PPARg SRC-2 ag 9.1, PPARg SRC3 recr 7.6, SRC1 TRFRET art 2604* and TR-FRET SRC-2 ct 2069*.
